Measurements reported in the supplement of paper PMC12669032.

What was measured:
Assay in all cases: growth AUC relative to DMSO control (median of replicates) (fraction); higher = more growth (less inhibition), active = hit call of the paper
Details in all cases: 20 µM; 24 h;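 active = AUC reduced over 20% with Padj below 0.05 in at least 2 of 3 replicates; inactive = otherwise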
[1] = system: Akkermansia muciniphila
Procedure, shortened: (§1)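 OD600 was recorded every hour for 24 h in anaerobic monocultures of gut bacteria kept at 37 °C in mGAM, seeded at OD600 0.05 and given 20 µM compound in 1% DMSO. The area under each growth curve was scaled to the plate median of solvent-only wells, or to row and column medians for the industrial chemical plate. Before this step, the minimum OD was set to 0. Reported values are medians of three biological replicates run on separate days.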

[2] = system: Bacteroides caccae
Procedure, shortened: as §1

[3] = system: Bacteroides clarus
Procedure, shortened: as §1

[4] = system: Bacteroides dorei
Procedure, shortened: as §1

[5] = system: Bacteroides stercoris
Procedure, shortened: as §1

[6] = system: Bacteroides thetaiotaomicron
Procedure, shortened: as §1

[7] = system: Bacteroides uniformis
Procedure, shortened: as §1

[8] = system: Bifidobacterium longum subsp. longum
Procedure, shortened: as §1

[9] = system: Clostridium difficile
Procedure, shortened: as §1

[10] = system: Collinsella aerofaciens
Procedure, shortened: as §1

[11] = system: Coprococcus comes
Procedure, shortened: as §1

[12] = system: Escherichia coli ED1a
Procedure, shortened: as §1

[13] = system: Escherichia coli IAI1
Procedure, shortened: as §1

[14] = system: Eubacterium rectale
Procedure, shortened: as §1

[15] = system: Fusobacterium nucleatum subsp. animalis
Procedure, shortened: as §1

[16] = system: Lactobacillus gasseri
Procedure, shortened: as §1

[17] = system: Lactobacillus paracasei
Procedure, shortened: as §1

[18] = system: Odoribacter splanchnicus
Procedure, shortened: as §1

[19] = system: Parabacteroides distasonis
Procedure, shortened: as §1

[20] = system: Parabacteroides merdae
Procedure, shortened: as §1

Measured: growth AUC

CCOC(=O)c1ccc(O)cc1
inactive: [1] 1.17 | [2] 0.967 | [3] 1.01 | [4] 0.842 | [5] 0.993 | [6] 0.991 | [7] 1 | [8] 1.02 | [9] 1.01 | [10] 1 | [11] 1 | [12] 0.974 | [13] 0.969 | [14] 1.07 | [15] 1.05 | [16] 0.822 | [17] 0.978 | [18] 0.988 | [19] 0.893 | [20] 0.976

CC(C)CCCCCOC(=O)C(C)Oc1ccc(Cl)cc1Cl (stereo not given)
inactive: [1] 1.14 | [2] 1 | [3] 1.03 | [4] 0.954 | [5] 0.966 | [6] 1.04 | [7] 0.992 | [8] 0.969 | [9] 1.06 | [10] 1.02 | [11] 1.01 | [12] 0.979 | [13] 1.02 | [14] 1.21 | [15] 1.06 | [16] 0.817 | [17] 0.962 | [18] 0.814 | [19] 0.925 | [20] 0.9

Oc1ccccc1
inactive: [1] 1.08 | [2] 0.963 | [3] 0.991 | [4] 1.03 | [5] 0.992 | [6] 0.997 | [7] 1.03 | [8] 0.998 | [9] 1.02 | [10] 1 | [11] 1.03 | [12] 1 | [13] 0.983 | [14] 0.983 | [15] 1.04 | [16] 1.08 | [17] 1.04 | [18] 0.984 | [19] 1.04 | [20] 1.01

CCCOc1nc2ccc(I)cc2c(=O)n1CCC
inactive: [1] 0.956 | [2] 0.995 | [3] 0.896 | [4] 1.01 | [5] 0.905 | [6] 0.936 | [7] 0.95 | [8] 0.937 | [9] 0.964 | [10] 0.952 | [11] 1.04 | [12] 0.991 | [13] 0.974 | [14] 0.996 | [15] 0.973 | [16] 0.833 | [17] 0.976 | [18] 1.05 | [20] 0.923
active: [19] 0.647

C[S+](C)CCC(=O)O.[Cl-]
inactive: [1] 0.964 | [2] 1.03 | [3] 0.974 | [4] 1.04 | [5] 0.974 | [6] 1 | [7] 1.01 | [8] 1.01 | [9] 1.01 | [10] 0.986 | [11] 0.97 | [12] 0.985 | [13] 1.01 | [14] 0.923 | [15] 0.939 | [16] 1.08 | [17] 1.01 | [18] 0.979 | [19] 0.959 | [20] 1.02

Cc1ccc2c(c1)[C@H](Nc1nc(N)nc(C(C)F)n1)[C@@H](C)C2 (stereo not given in full)
inactive: [1] 0.985 | [2] 1 | [3] 0.969 | [4] 0.989 | [5] 1.08 | [6] 0.975 | [7] 0.948 | [8] 1.03 | [9] 0.998 | [10] 1.01 | [11] 0.968 | [12] 1.03 | [13] 1.02 | [14] 0.91 | [15] 0.857 | [16] 0.982 | [17] 0.986 | [18] 0.902 | [19] 1.09 | [20] 0.972

Oc1ccc2nc(-c3cscn3)[nH]c2c1
inactive: [1] 0.877 | [2] 1.07 | [3] 0.955 | [4] 0.997 | [5] 0.98 | [6] 0.985 | [7] 0.982 | [8] 1.01 | [9] 0.988 | [10] 1.01 | [11] 0.994 | [12] 0.988 | [13] 0.974 | [14] 1.01 | [15] 0.975 | [16] 0.869 | [17] 0.997 | [18] 1.01 | [19] 1.02 | [20] 0.958

CC(C)(NC(=O)NCc1ccccc1Cl)c1ccccc1
inactive: [1] 1.12 | [2] 1 | [3] 1.03 | [4] 0.925 | [5] 0.951 | [6] 1.02 | [7] 0.983 | [8] 1.08 | [9] 1.01 | [10] 0.96 | [11] 1.02 | [12] 1.04 | [13] 1.03 | [14] 1.03 | [15] 1.02 | [16] 0.978 | [17] 0.986 | [18] 1.05 | [19] 1.02 | [20] 0.994
